# Pol beta inh: qHTS Assay for Inhibitors of DNA Polymerase Beta | P06746 | Pol beta primer extension/strand displacement, fluorescence kinetic | Potency, µM (series often up to 114 µM), for inactives: at the top dose activity change, negative = inhibition, actives largely listed as inhibitors | 1.3% of 340,000 active; also: % is scaled to controls: 0 for no effect and ±100 for the full control effect
#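 Pol beta (10 nM) was preincubated with compound for 15 min at room temperature. The reaction was then started with 50 nM substrate and read immediately and after a further 10 min at room temperature.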
# GLS inh: qHTS for Inhibitors of Glutaminase (GLS). Glutaminase kidney isoform, mitochondrial (Homo sapiens), O94925. GLS enzymatic activity, qHTS titration. Potency, µM (series often up to 45.5 µM), for inactives: at the highest dose activity change, negative = inhibition, hits mostly inhibitors. 0.21% of 410,000 active; also: % is scaled to controls: 0 for no effect and ±100 for the full control effect
#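 Compounds were pin-transferred onto hKGA, after which L-glutamine (1 mM solution) and a detection mix of glutamate oxidase, HRP and Amplex Red were added. Initial and 30 min RT fluorescence reads were collected.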
# KAT2A inh: qHTS Assay for Inhibitors of GCN5L2. GCN5L2 HAT assay, ThioGlo1 CoA-SH fluorescence. Potency, µM (top dose mostly 58.9 µM), inactives show top-dose activity change, negative = inhibition, actives largely listed as inhibitors. 0.21% of 390,000 active. AID 504327, 2011; also: % is scaled to controls: 0 for no effect and ±100 for the full control effect
#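 Preincubate 20nM GCN5L2 with compound 15 min, RT → add 50uM ThioGlo1 + 75uM H3(1-25) + 70uM acetyl-CoA → read fluorescence 0 and 20 min. Primary qHTS; fluorescent artifacts likely.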
# Pol iota inh: qHTS for Inhibitors of Polymerase Iota; DNA polymerase iota (Homo sapiens), Q9UNA4; Pol iota fluorescent replication assay, 10 min; Potency, µM (top dose mostly 115 µM), inactives show top-dose activity, negative = inhibition, most hits filed as inhibitors; 1% of 390,000 active; AID 588590, 2011
#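 Pol iota at 10 nM preincubated 15 min with compounds at room temperature; reaction started with fluorescent substrate, 50 nM final. Fluorescence read kinetically at 0 and 10 min; buffer-only wells as negative control.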
# Pol kappa inh: qHTS for Inhibitors of Polymerase Kappa; DNA polymerase kappa (Homo sapiens), Q9UBT6; purified Pol kappa, fluorescent DNA synthesis assay, 10 min; Potency, µM (top dose mostly 107 µM), for the others: at the highest dose activity, negative = inhibition, usual class: inhibitors; 0.53% of 400,000 active; AID 588579, 2011; also: % is scaled to controls: 0 for no effect and ±100 for the full control effect
# Target sequence (Q9UBT6 whole entry, looked up): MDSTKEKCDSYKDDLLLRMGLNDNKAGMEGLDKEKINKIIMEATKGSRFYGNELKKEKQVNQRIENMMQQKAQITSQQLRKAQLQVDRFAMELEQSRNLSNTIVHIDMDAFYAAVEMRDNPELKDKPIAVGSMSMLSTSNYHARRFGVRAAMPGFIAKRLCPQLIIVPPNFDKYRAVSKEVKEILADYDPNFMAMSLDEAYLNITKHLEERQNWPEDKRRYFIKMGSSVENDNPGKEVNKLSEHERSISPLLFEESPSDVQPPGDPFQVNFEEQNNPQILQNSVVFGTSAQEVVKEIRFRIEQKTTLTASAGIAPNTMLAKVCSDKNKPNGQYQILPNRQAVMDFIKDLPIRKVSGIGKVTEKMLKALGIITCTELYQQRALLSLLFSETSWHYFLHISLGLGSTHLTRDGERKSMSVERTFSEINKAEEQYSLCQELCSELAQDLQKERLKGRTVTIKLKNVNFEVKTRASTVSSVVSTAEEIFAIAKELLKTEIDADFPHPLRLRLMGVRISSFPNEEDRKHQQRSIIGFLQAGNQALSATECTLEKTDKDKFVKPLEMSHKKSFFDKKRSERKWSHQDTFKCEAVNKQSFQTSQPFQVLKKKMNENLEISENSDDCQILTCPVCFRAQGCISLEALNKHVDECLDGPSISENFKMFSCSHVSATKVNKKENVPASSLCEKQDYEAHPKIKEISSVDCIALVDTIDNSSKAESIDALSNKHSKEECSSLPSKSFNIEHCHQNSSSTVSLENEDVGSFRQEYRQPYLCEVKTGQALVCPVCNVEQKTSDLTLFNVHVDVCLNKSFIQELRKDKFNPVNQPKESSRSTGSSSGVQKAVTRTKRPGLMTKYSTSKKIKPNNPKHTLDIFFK
#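 First, compounds were pin-transferred onto 10 nM Pol kappa. After 15 min at room temperature, substrate was added to 50 nM final. Fluorescence was then measured kinetically at 0 and 10 min.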
# POLH inh: qHTS for Inhibitors of Polymerase Eta. DNA polymerase eta (Homo sapiens), Q9Y253. recombinant Pol eta, fluorescent DNA replication assay. Potency, µM (series often up to 114 µM), inactives show top-dose activity change, negative = inhibition, usual class: inhibitors. 1.2% of 390,000 active; also: % is scaled to controls: 0 for no effect and ±100 for the full control effect
#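 Fluorescent replication assay: 50 nM final substrate added after a 15 min room-temperature compound preincubation with 10 nM enzyme. Signal taken at 0 min and again at 10 min.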
# * marks the source's active call; other numbers are inactive results; u = inconclusive; x = no result shown; [ ] = dose if it differs, or a comment. Shown are actives, neighbours in structure and some others; about 2.4% of the full set was active somewhere. Calls follow the shape of the dose curve; as a rule, active = well fitted inhibition curve with a large enough effect; inconclusive = small, poorly fitted or top-dose-only effect, or another doubt; inactive = no such curve, though single readings can be large or run the other way. Potency is read from the fitted curve at half-maximal effect.
SMILES,Pol beta inh,GLS inh,KAT2A inh,Pol iota inh,Pol kappa inh,POLH inh
O=[N+]([O-])c1cccc2[nH]cnc12,x,x,x,15.8%,-4.5%,x
CCN1CCN(C(=O)N[C@@H](C(=O)N[C@@H]2C(=O)N3[C@@H]2SC(C)(C)[C@@H]3C(=O)O)c2ccccc2)C(=O)C1=O,-2.3%,x,-3.4%,x,x,x
CSc1ccccc1C(=O)Nc1ccccc1C(=O)NC(C)C,-20.2%,31.6µM*,18.9%,90.0%,-10.9%,-7.6%
Fc1ccccc1-n1ncc2c1ncn1nc(-c3ccccc3Cl)nc21,0.4%,2.7%,-0.5%,21.7%,0.0%,x
COc1cc(C(C[N+](=O)[O-])c2c(C)cc3ccccn23)ccc1O (stereo not given),41.7%,7.94µM*,-1.1%,117.1%,-1.3%,-21.8%
CN(C)c1ccc(NC(=O)CSc2nc3c(c(=O)[nH]2)CCCC3)cc1,u,65.3%,-7.7%,u,u,79.4µM*
COc1ccc(S(=O)(=O)Nc2ccc(F)cc2)cc1N(C)S(=O)(=O)c1ccc(Cl)cc1,-0.6%,12.9%,7.0%,89.1µM*,-15.5%,-14.4%
Clc1ccc(/C=C/c2ccnc3ccccc23)c(Cl)c1,x,x,x,38.1%,5.0%,x
CC(C)c1ccc(/C=C2\SC(=S)N(CCC(=O)NCCCn3ccnc3)C2=O)cc1,39.8µM*,0.9%,-25.6%,-27.6%,u,-17.0%
O=C(CSc1oc(-c2ccco2)nc1S(=O)(=O)c1ccc(Cl)cc1)NCC1CCCO1 (stereo not given),16.5%,-2.2%,-3.9%[0.501 µM],u,-15.9%,79.4µM*
COc1cc(N)c(N)cc1OC,x,x,x,22.4µM*,-20.7%,x
CCN(CC)C(=O)CC(c1ccc2c(c1)OCO2)c1c(OC)cc(OC)c2ccc(=O)oc12 (stereo not given),50.1µM*,0.2%,17.6%,89.1µM*,79.4µM*,35.5µM*
COc1ccc(OC)c(Nc2cc3ccccc3c(=O)[nH]2)c1,x,20.1%,x,31.6µM*,-6.1%,u
COC(=O)c1nn(-c2ccc3c(c2)OCO3)cc1O,31.9%,-3.6%,-19.4%,-2.4%,-9.3%,-11.7%
CC(C)CNC(=O)c1c(-c2ccccc2)c(-c2ccccc2)nn(C)c1=O,87.2%,3.5%,-2.5%,11.4%,3.5%,11.3%
C=CCN1C(=O)/C(=C/c2ccc(OCC(=O)O)cc2)S/C1=N/c1nccs1,u,9.4%,-14.8%,89.1µM*,0.2%,u
Cc1[nH][nH]c(=O)c1C(c1ccc(Br)cc1)c1c(C)[nH][nH]c1=O,-24.3%,10.1%,-9.3%,u,-4.4%,-5.0%
COc1cccc(Nc2ncc3nc(CCc4ccccc4)c(=O)n(C4CC4)c3n2)c1,x,x,25.1µM*,x,-13.0%[60.1 µM],x
CCCCN(CC)C(=O)c1cc2c(=O)n3ccccc3nc2n1C,44.7µM*,1.7%,-3.1%,-24.9%,-27.5%,-11.8%
CCOC(=O)c1[nH]c2ccccc2c1NC(C)=O,79.9%,14.6%,-2.6%,-1.8%,-5.2%,-14.5%
N#CC1=C2SCN(C3CCCCC3)CN2C(=O)CC1c1ccc(F)cc1 (stereo not given),-16.4%,2.2%,u,25.1µM*,-15.8%,-19.4%
Cc1cccc(N2CC(C(=O)Nc3nnc(SCC(=O)N4CCOCC4)s3)CC2=O)c1 (stereo not given),28.2µM*,-12.8%,-17.4%,u,-26.6%,44.7µM*
Nc1ccc(-c2nc3ccc(C(=O)O)cc3s2)cc1,u,-1.0%,28.2µM*,-6.8%,-20.7%,u
CCN(CC)C(=O)CSC1=N/C(=C/c2ccco2)C(=O)N1c1ccc(OC)c(Cl)c1,u,-1.5%,-3.4%,-15.6%,-12.0%,u
CCCCCCC[n+]1ccc(C)c2ccccc21,x,x,x,22.1%,-5.3%,x
SMILES,Pol beta inh,GLS inh,KAT2A inh,Pol iota inh,Pol kappa inh,POLH inh
Cc1cc(O)c(C(C)C)cc1N=Cc1cc([N+](=O)[O-])ccc1O,3.3%,9.4%,-13.6%,u,-22.1%,-6.8%
Cc1ccc(O)c(Nc2c3ccccc3nc3ccccc23)c1,6.4%,8.91µM*,-3.0%,65.2%,-21.0%,-1.7%
COC1=C2C[C@H](C)C[C@H](OC)[C@@H](O)[C@@H](C)C=C(C)[C@H](OC(N)=O)[C@@H](OC)C=CC=C(C)C(=O)NC(=CC1=O)C2=O,x,x,x,-5.1%,-6.4%,x
C[C@@]1(C(=O)O)NCCc2cc(O)c(O)cc21,x,x,u,x,1.78µM*,x
Cc1cc(NS(=O)(=O)c2ccc(NC(=O)c3cnc4sccn4c3=O)cc2)nc(C)n1,u,1.7%,-10.1%,u,u,8.91µM*
O=C(COc1ccc(Cl)cc1)OCC(=O)N1CCCC1,3.5%,-6.9%,-7.7%,5.7%,-8.1%,-18.0%
CC1=NNC(=O)C1Oc1ccccc1 (stereo not given),-1.7%,24.4%,0.6%,25.1µM*,-9.2%,-7.6%
CCc1nn2c(-c3ccco3)ccnc2c1-c1ccccc1,9.4%,-2.7%,1.3%,-11.7%,6.3%,-8.0%
Cc1ccc(O)c(NC(=S)NC(=O)/C=C/c2ccco2)c1,u,1.8%,-0.6%,19.6%,-9.4%,-1.4%
CCCCCOc1ccc(C2SC(=O)NC2=O)cc1OCC (stereo not given),x,3.0%,x,x,x,x
C=CCN1C(=O)/C(=c2\sc3nc(=O)c(Cc4ccccc4)nn3c2=O)c2ccccc21,-26.0%,u,-9.4%,u,0.5%,-2.0%
O=C(CSCc1c(F)cccc1Cl)NCCSCc1ccco1,25.1µM*,-6.5%,-6.6%,-16.2%,-25.2%,1.4%
O=C(CSc1ncc(-c2ccccc2)[nH]1)Nc1cccc(C(F)(F)F)c1,-15.1%,6.6%,-10.3%,11.3%,0.0%,-13.5%
Cc1cccc2nc(Cn3c(=O)n(CCCC(=O)NCc4ccco4)c(=O)c4ccccc43)cc(=O)n12,22.4µM*,-3.7%,-12.6%,u,0.0%,u
CCC1Cc2cc(O)ccc2C2=C1c1ccc(O)cc1CC2CC (stereo not given),x,x,0.0%,x,-19.4%[60.1 µM],x
O=[N+]([O-])c1cccc(CNC2CCCCCC2)c1,28.2µM*,3.9%,0.9%,121.7%,0.0%,-10.7%
N#Cc1c(NC(=O)c2cc3nc(-c4ccc(Br)cc4)cc(C(F)(F)F)n3n2)sc2c1CCCC2,-18.0%,7.0%,-7.4%,-14.4%,1.5%[60.1 µM],18.5%
O=C(Nc1ccc(-c2nc3cc(NC(=O)c4cccs4)ccc3o2)cc1)c1cccs1,6.5%,-6.8%,-18.6%,14.5%,-5.6%,-18.3%
NC(=O)CSc1nnc(NC(=O)C2CC(=O)N(c3ccc(F)cc3)C2)s1 (stereo not given),0.7%,4.3%,-5.2%,5.9%,-4.9%,50.1µM*
